Bioassay records deposited in PubChem by several laboratories.
Shown are actives, neighbours in structure and some others; about 3.9% of the full set was active somewhere.
Bead autofluor – compound fluorescence in toxin protease inhibitor counterscreen; compound autofluorescence counterscreen, microsphere flow cytometry; active compounds read high; fluorescence intensity (concentration not given with the values); 360,000 tested, 3.1% active; AID 624483; in the data active = fluorescence intensity above about 16000; inconclusive = no clear call, values can overlap the other calls
Anthrax LF prot – anthrax lethal factor protease inhibition | P15917 | multiplex microsphere protease cleavage assay, LF | inhibition, % at 10 µM | 360,000 tested, 0.12% active
CCHFV vOTU inh – blocks the CCHF virus ovarian tumor domain protease | 370,000 tested, 0.55% active | CCHFV vOTU protease, Pep-AMC fluorescence | inhibition, % at 11.5 µM; in the data active = inhibition above about 30%
3CLpro inhibitor – SARS-CoV 3CLpro protease inhibition | P0C6X7 | recombinant SARS-CoV 3CLpro, quenched FRET peptide cleavage | inhibition, % at 6 µM | 290,000 tested, 0.14% active; in the data active = inhibition above about 12%
BoNT F protease – blocks Botulinum neurotoxin F light chain protease; Multiplex microsphere protease cleavage assay, flow cytometry; 360,000 tested, 0.22% active; inhibition, % at 10 µM; in the data active = inhibition above about 35%, passing the limit was not always enough; inconclusive = no clear call, values can overlap the other calls
BoNT-A LC inh2 – inhibitors of Botulinum neurotoxin A light chain protease; multiplex microsphere protease substrate cleavage, flow cytometry; inhibition, % at 10 µM; 360,000 tested, 0.17% active; AID 588499
A number is an active result; 0 = inactive; ? = inconclusive; - = no result shown. Rule as the data show it, unless noted: active = inhibition above about 30%; inconclusive = no clear call, values can overlap the other calls; inactive = below that.

SMILES	Bead autofluor	Anthrax LF prot	CCHFV vOTU inh	3CLpro inhibitor	BoNT F protease	BoNT-A LC inh2
C[C@@H]1CN([C@H](C)CO)C(=O)CCCn2cc(nn2)CO[C@H]1CN(C)C(=O)Nc1ccc(-c2cccs2)cc1	0	0	0	-	0	0
CCC(C(=O)Nc1cccc(C(F)(F)F)c1)c1ccccc1 (centres undefined)	0	0	0	12.9	0	0
CCCCNC(=O)c1ccc(S(=O)(=O)c2ccc(Cl)cc2)c(NC(C)=O)c1	21746	0	0	0	0	0
CS(=O)(=O)N(CC(=O)NCC1CCCO1)Cc1ccc(Cl)cc1 (centres undefined)	0	0	0	0	0	0
COc1cc(NC(=O)NS(=O)(=O)c2ccc(C)cc2)cc(OC)c1	20395	0	0	0	0	?
CC1CCC(N(CCCN)Cc2ccco2)CC1C (centres undefined)	0	0	0	0	0	0
Cc1ccccc1C(=O)NNC1=NCCC1	17045	0	0	0	0	0
CC1CC(=O)N(CC(=O)Nc2ccc3c(c2)OCO3)c2ccccc2S1 (centres undefined)	17388	0	0	0	0	0
O=C(CSCc1cnn(-c2ccccc2)c1-n1cccc1)N1CCN(Cc2ccccc2)CC1	18611	0	0	0	0	?
CCN(CC)CCn1c(NCc2ccco2)nc2ccccc21	21505	0	0	0	0	0
CCOc1ccc(CCNC(=O)c2cccc(N3CCCC3=O)c2)cc1OCC	0	0	0	0	0	0
CCOC(=O)c1c(C)n(C)c2ccc(OCC(O)Cn3c(C)nc4ccccc43)cc12 (centres undefined)	23462	0	0	0	0	?
Cc1ccccc1-c1noc(C23CC4CC(CC(C4)C2)C3)n1	21714	0	0	0	0	0
CC(C)Nc1oc(Cc2cccc3ccccc23)nc1C#N	24202	0	0	0	0	?
COc1ccccc1CN1C[C@@H]2C[C@@H](c3ccc(C)cc3)N3CCC[C@@]23C1=O	0	0	0	0	0	0
Cc1noc(C)c1S(=O)(=O)Nc1ccc2c(c1)C(=O)N([C@H](C)CO)C[C@H](C)[C@H](CN(C)C(=O)NC(C)C)OCCCC[C@@H](C)O2	0	0	0	-	0	0
CC(C)CN1C(=O)[C@@]2(CC(=O)N(C)C2c2ccccc2)c2cc(-n3cc(CCc4ccccc4)nn3)ccc21 (some centres undefined)	-	-	0	-	-	-
CC(NC(=O)CN1CCN(c2ncccn2)CC1)c1ccc(F)cc1 (centres undefined)	0	0	0	0	0	0
CCc1noc(C)c1C(=O)OCC(=O)c1ccc(OC)c(OC)c1	0	0	0	-	0	0
Cc1cc2cc(C(c3nnnn3CC3CCCO3)N3CCCc4ccccc43)c(=O)[nH]c2cc1C (centres undefined)	24311	0	0	0	0	0
COCCNC(=O)c1c[nH]c2ccc(S(=O)(=O)N3CCOCC3)cc2c1=O	0	0	0	0	0	0
Cc1ccc(C(=O)c2oc3nc(C)cc(C)c3c2N)cc1	0	0	0	0	0	0
Cc1ccc(C(=O)C2CCN(CC(=O)Nc3ccc4c(c3)OCCO4)CC2)cc1	23981	0	0	0	0	0
Cc1cc(S(=O)(=O)NCCN(C)C)c(C)s1	22830	0	0	0	0	0
COc1ccc(C(CNC(=O)c2cccc(S(=O)(=O)N3CCOCC3)c2)N2CCCC2)cc1 (centres undefined)	0	0	0	-	0	0
SMILES	Bead autofluor	Anthrax LF prot	CCHFV vOTU inh	3CLpro inhibitor	BoNT F protease	BoNT-A LC inh2
Cc1ccc(O)c(C(=O)c2cnc3c(c2)CN(CCC(C)C)C(=O)N3)c1	0	0	0	0	0	0
CCOc1cc(C2C(C#N)=C(N)OC(C)=C2C(C)=O)c(Br)c(Br)c1OC(C)C (centres undefined)	21864	0	-	0	0	0
COC(=O)c1cc(NC(=O)Cc2ccccc2[N+](=O)[O-])cc(C(=O)OC)c1	18194	0	0	0	0	0
CCN(CC)c1cc(C(F)(F)F)nc(-c2ccccn2)n1	0	0	0	0	0	0
CCC(C(=O)NC1CCCC1)N(Cc1ccco1)C(=O)Cn1nnc(-c2ccc(C)cc2)n1 (centres undefined)	19503	0	0	0	0	0
CC1CCc2c(sc(NC(=O)C(=O)NCc3ccco3)c2C#N)C1 (centres undefined)	20783	0	0	0	0	?
O=C(Nc1ccccc1C(F)(F)F)N1CCN(C(c2ccccc2)c2ccccc2)CC1	22149	0	0	0	0	?
Cc1nn(-c2ccccc2)c(C)c1C(=O)Nc1nnc(-c2ccco2)o1	20671	0	0	0	0	0
CC(=O)CC[C@H]1CC[C@]2(CCCN(C(=O)c3ccco3)C2)O1	-	-	0	-	-	-
O=C(COc1cccc(C(F)(F)F)c1)NCCCN1CCCC1=O	16354	0	0	0	0	?
CCOc1cc(C(=O)N2CCN(C/C=C/c3ccccc3)CC2)cc(OCC)c1OCC	0	0	0	0	0	0
O=c1[nH]c2cc3c(cc2cc1C(c1nnnn1Cc1ccccc1)N1CCCCCC1)OCCO3 (centres undefined)	17658	0	0	0	0	0
COc1ccc(/C=C/C(=O)c2ccc[nH]2)cc1OC	16560	0	0	0	0	0
CCOc1ccc(-n2c(SCC(=O)Nc3ccc(S(=O)(=O)Nc4cc(C)nc(C)n4)cc3)nnc2-c2ccc(OC)cc2)cc1	-	-	0	-	-	-
CCOC(=O)C1CCCN(S(=O)(=O)c2c(C(=O)N3CCCCC3)c(C)n(C)c2C)C1 (centres undefined)	0	0	0	0	0	0
CC(=O)N(Nc1ccccc1)c1ccccc1	0	0	0	0	35	0
O=[N+]([O-])c1ccc(Cl)c(/C=N/N2CCN(Cc3ccccc3)CC2)c1	21691	0	0	0	0	0
O=C(O)C1CN(C(=O)c2cccc(Br)c2)C1	0	0	0	0	0	0
Cc1cc(C(=O)NCc2ccco2)no1	22251	0	0	0	0	0
NC(=O)CSc1nnc(COc2ccccc2)n1N	?	0	0	0	0	0
CCOC(=O)Cn1nc(C)n(-c2ccc(C(C)C)cc2)c1=O	16947	0	0	0	0	0
CC(C)c1cn(CC[C@@H]2CC[C@H](NS(=O)(=O)c3ccc(F)cc3)[C@@H](CO)O2)nn1	-	-	0	-	-	-
CCC(=O)Nc1cc2c(cc1Cl)-c1ccccc1C2	0	0	0	-	0	0
COc1cc(NC(=O)c2cc(Cl)ccc2Cl)ccc1-c1cc2ccccc2oc1=O	22732	0	0	0	0	0
CC(C)(C)C(=O)OC12CCCN(C1)/C(=C/c1ccc(Cl)cc1)C2 (centres undefined)	-	-	0	-	-	-
SMILES	Bead autofluor	Anthrax LF prot	CCHFV vOTU inh	3CLpro inhibitor	BoNT F protease	BoNT-A LC inh2
Cn1ncc(Cl)c1C(=O)NCc1ccc2c(c1)OCO2	0	0	0	0	0	0
Cc1cc2nnc(SCC(=O)N3C(C)CCCC3C)n2c(N)n1 (centres undefined)	22651	0	0	0	0	?
Cn1cccc1C(=O)N1CCN(S(=O)(=O)c2ccc(Br)s2)CC1	-	-	0	-	-	-
COc1cc(CCc2ccccc2)c(C(=O)O)c(O)c1CC=C(C)C	0	0	0	-	0	0
CCOc1cc(NC(=S)Nc2cccc(OC)c2)c(OCC)cc1NC(=O)C(C)C	23255	0	0	0	0	?
CCCCOC(=O)c1ccc(NS(=O)(=O)c2cc(-c3nnnn3CC)ccc2OC)cc1	0	0	0	0	0	0
c1ccc(Cn2nnc3c(NCCN4CCOCC4)ncnc32)cc1	22975	0	0	0	0	0
COc1cc2ccc(NC(C)=O)cc2cc1OC	0	0	0	-	0	0
COC(=O)C1CCN(C(=O)c2ccccc2Oc2ccccc2)CC1	20014	0	0	0	0	0
O=C(Nc1ccon1)c1ccc2c(c1)OCO2	16433	0	0	0	0	?
CN(CC(=O)N1CCCc2c1c(=O)oc1ccc(O)cc21)Cc1ccccc1	20887	0	0	0	0	0
